Among the data in PubChem BioAssay (Tox21) are Potency and max activation values, retold here.

Each structure is given as a SMILES string. “And” between values parts separate entries of the source, which are not always exact repeats. Equal values may be shown once. Inconclusive results are not listed. Where a structure was tested more than once in an assay, its records may differ in their call. The source made the active and inactive calls. The call rests on the fitted dose curve; in most records, active means well fitted curve in the direction sought with a large enough effect in the repeat runs; inconclusive means weak or mixed curves; inactive means no such curve, though single readings can be large; an effect the other way counts as inactive or inconclusive.

Test [1] can be described thus: Human pregnane X receptor (PXR) small molecule agonists, qHTS cell viability counter screen (AID 1346977). Further: nearly all actives have a fitted effect of over 50% in size. Further: potency means the concentration at half of the fitted maximal effect. A digest of the protocol:
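In each well, the PXR reporter HepG2 line was checked for viability: CellTiter-Fluor reagent added 23hr post-dosing, fluorescence read after 1hr incubation at 37C.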
(In general: Quantitative high-throughput screening tests each substance at several concentrations.)

Test [2] can be described thus: Caspase-3/7 induction in HepG2 cells by small molecules, qHTS assay (AID 1346978). Further: nearly all actives have a fitted effect of over 15% in size. Further: potency means the concentration at half of the fitted maximal effect. A digest of the protocol: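 Wild-type HepG2 cells, 2,000/well, settled 5 hr at 37 C and 5% CO2, then compound-treated for 17 hr; caspase-3/7 activity read by luminescent Caspase-Glo 3/7 after 30 min at room temperature.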
Test [3] in a line: Caspase-3/7 induction in CHO-K1 cells by small molecules, qHTS assay (AID 1346980). Further: nearly all actives have a fitted effect of over 15% in size. A digest of the protocol: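 Wild-type CHO-K1 cells exposed to compounds for 17hr at 37 C, 5% CO2. Caspase-3/7 activity then measured by Caspase-Glo 3/7 luminescence after 30min at room temperature.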
Test [4] is described as follows: Caspase-3/7 induction in HepG2 cells by small molecules, qHTS cell viability counter screen (AID 1346981). Further: nearly all actives have a fitted effect of over 30% in size. Further: potency means the concentration at half of the fitted maximal effect. A digest of the protocol: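 Steps: seed 2,000 HepG2 cells per well; incubate 5 hr at 37 C; pin-add compounds in DMSO; incubate 16 hr; add CellTiter-Fluor; after 1 hr at 37 C and 5% CO2, read fluorescence.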
Test [5] addresses Cytochrome P450 2D6 (Homo sapiens) (UniProt P10635). Nature of the test: Cytochrome P450 Family 2 Subfamily D Member 6 (CYP2D6) small molecule antagonists: luciferase reporter qHTS assay (AID 1671196). Further: nearly all actives have a fitted effect of over 50% in size. Further: potency means the concentration at half of the fitted maximal effect. In short, it runs like this: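 P450-Glo format: CYP2D6 converts a proluciferin substrate to luciferin in an NADPH-driven reaction lasting 1 h at room temperature. Light output, proportional to CYP2D6 activity, reflects interference by test chemicals.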
For orientation: A reporter such as luciferase makes a cellular process visible.

Test [6] has as its target Cytochrome P450 2C9 (Homo sapiens) (UniProt P11712). Nature of the test: Cytochrome P450 Family 2 Subfamily C Member 9 (CYP2C9) small molecule antagonists: luciferase reporter qHTS assay (AID 1671198). Further: nearly all actives have a fitted effect of over 50% in size. Further: potency means the concentration at half of the fitted maximal effect. In short, it runs like this:
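P450-Glo proluciferin substrate with CYP2C9 enzyme; 10 min RT preincubation, then NADPH regeneration 1 h at 37C; luciferin detection reagent 20 min RT, luminescence in relative luminescence units.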

The target of test [7] is Cytochrome P450 1A2 (Homo sapiens) (UniProt P05177). Nature of the test: Cytochrome P450 Family 1 Subfamily A Member 2 (CYP1A2) small molecule antagonists: luciferase reporter qHTS assay (AID 1671199). Further: nearly all actives have a fitted effect of over 50% in size. Further: potency means the concentration at half of the fitted maximal effect. In short, it runs like this: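 Inhibition of CYP1A2 conversion of proluciferin to luciferin, detected by luminescence. Reaction run 1 h at room temperature with NADPH regeneration after brief compound preincubation.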

Test [8] has as its target Voltage-gated inwardly rectifying potassium channel KCNH2 (Homo sapiens) (UniProt Q12809). Nature of the test: Human Ether-a-go-go-Related Gene (hERG) channel small molecule antagonists: fluorescence cell-based qHTS assay (AID 1671200). Further: nearly all actives have a fitted effect of over 50% in size. Further: potency means the concentration at half of the fitted maximal effect. In short, it runs like this:
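In this thallium-flux screen, overnight-cultured U2OS cells bearing the channel are dye-loaded in darkness for an hour, rested 10 min at room temperature, and then monitored kinetically at 480/540 nm for two minutes post-stimulus.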

For test [9], the target named is Cytochrome P450 3A4 (Homo sapiens) (UniProt P08684). Nature of the test: Cytochrome P450 Family 3 Subfamily A Member 4 (CYP3A4) small molecule antagonists: luciferase reporter qHTS assay (AID 1671201). A digest of the protocol:
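CYP3A4 activity was followed with a P450-Glo proluciferin substrate. Test compounds in DMSO were preincubated 10 min; NADPH regeneration then ran 1 h, and light output was read 20 min after detection reagent.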

The nature of test [10]: Caspase-3/7 induction in CHO-K1 cells by small molecules, qHTS cell viability counter screen (AID 1346979). Further: nearly all actives have a fitted effect of over 35% in size. Further: potency means the concentration at half of the fitted maximal effect. A digest of the protocol: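 Following a 5hr settling period, CHO-K1 cells at 1,500 per well received DMSO-dissolved compounds. Cell viability was quantified 16hr later by CellTiter-Fluor fluorescence, measured after 1hr with reagent at 37C.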
The target of test [11] is Nuclear receptor subfamily 1 group I member 2 (Homo sapiens) (UniProt O75469). Nature of the test: Human pregnane X receptor (PXR) small molecule agonists, qHTS assay (AID 1346982). Further: nearly all actives have a fitted effect of over 35% in size. Further: potency means the concentration at half of the fitted maximal effect. In short, it runs like this:
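Agonist mode qHTS: PXR-Luc HepG2 cells plated 5 hr before DMSO-dissolved compounds were pinned in, cultured 24 hr at 37 C, 5% CO2; ONE-Glo luminescence readout.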

For test [12] the target is unchanged. Nature of the test: Human pregnane X receptor (PXR) activation by small molecules, qHTS assay (AID 1346985). Further: nearly all actives have a fitted effect of over 40% in size. Further: potency means the concentration at half of the fitted maximal effect. In short, it runs like this:
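DPX-2 cells (HepG2 co-transfected with a PXR response element and a CYP3A4-promoter luciferase construct) were seeded at 2,000 per well, rested 5 hr at 37C, then exposed to DMSO-dissolved compounds for 24 hr. Activation was read as luciferase luminescence.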

Test [13] deals with Nuclear receptor subfamily 1 group I member 2 (Rattus norvegicus) (UniProt Q9R1A7). Nature of the test: Rat pregnane X receptor (rPXR) activation by small molecules, qHTS assay (AID 1346983). Further: nearly all actives have a fitted effect of over 20% in size. The conditions noted are these: rPXR luciferase reporter cells, One-Glo luminescence, 24 h; max activation: stronger effect = higher value. In short, it runs like this: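 Cell-based rPXR activation assay: rPXR cells, 2,000 per well, rested 5hr at 37 C, then exposed to compounds in DMSO for 24 hr at 37 C. Luciferase activity read by One-Glo luminescence after 30 min at room temperature.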

In test [14] the target is Nuclear receptor subfamily 1 group I member 2 (Homo sapiens) (UniProt O75469). Nature of the test: CYP3A4 induction through human pregnane X receptor (PXR) by small molecules, qHTS assay (AID 1346984). Further: nearly all actives have a fitted effect of over 40% in size. A digest of the protocol: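 Steps: seed DPX-2 cells, 5 hr at 37C; pin-transfer compounds; 24 hr at 37C; add Luciferin-IPA (3uM final), 3 hr at 37C; add One-Glo, 30 min RT; read luminescence.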

Test [15] concerns the target Cytochrome P450 2C19 (Homo sapiens) (UniProt P33261). Nature of the test: Cytochrome P450 Family 2 Subfamily C Member 19 (CYP2C19) small molecule antagonists: luciferase reporter qHTS assay (AID 1671197). Further: nearly all actives have a fitted effect of over 65% in size. Further: potency means the concentration at half of the fitted maximal effect. In short, it runs like this:
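P450-Glo CYP2C19 screening system; proluciferin substrate; DMSO compound stocks; 10 min RT preincubation; NADPH regeneration, 1 h at 37C; luciferin detection reagent, 20 min RT; luminescence as RLU.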
On the % scale 0 is the no-effect control and ±100 the full control effect.

Nuclear receptor subfamily 1 group I member 2 (Homo sapiens), sequence (O75469 whole entry, looked up): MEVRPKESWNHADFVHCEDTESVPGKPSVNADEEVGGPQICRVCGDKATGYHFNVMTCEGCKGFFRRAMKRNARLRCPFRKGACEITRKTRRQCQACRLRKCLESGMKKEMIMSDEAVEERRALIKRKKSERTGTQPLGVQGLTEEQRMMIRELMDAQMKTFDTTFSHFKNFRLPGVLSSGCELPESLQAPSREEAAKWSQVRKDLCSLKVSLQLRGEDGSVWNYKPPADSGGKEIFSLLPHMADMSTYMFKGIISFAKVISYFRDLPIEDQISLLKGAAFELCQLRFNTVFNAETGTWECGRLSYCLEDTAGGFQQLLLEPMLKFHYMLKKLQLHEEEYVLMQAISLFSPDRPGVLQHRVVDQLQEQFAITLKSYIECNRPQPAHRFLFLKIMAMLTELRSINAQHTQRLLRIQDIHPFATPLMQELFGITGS
Nuclear receptor subfamily 1 group I member 2 (Rattus norvegicus), sequence (Q9R1A7 whole entry, looked up): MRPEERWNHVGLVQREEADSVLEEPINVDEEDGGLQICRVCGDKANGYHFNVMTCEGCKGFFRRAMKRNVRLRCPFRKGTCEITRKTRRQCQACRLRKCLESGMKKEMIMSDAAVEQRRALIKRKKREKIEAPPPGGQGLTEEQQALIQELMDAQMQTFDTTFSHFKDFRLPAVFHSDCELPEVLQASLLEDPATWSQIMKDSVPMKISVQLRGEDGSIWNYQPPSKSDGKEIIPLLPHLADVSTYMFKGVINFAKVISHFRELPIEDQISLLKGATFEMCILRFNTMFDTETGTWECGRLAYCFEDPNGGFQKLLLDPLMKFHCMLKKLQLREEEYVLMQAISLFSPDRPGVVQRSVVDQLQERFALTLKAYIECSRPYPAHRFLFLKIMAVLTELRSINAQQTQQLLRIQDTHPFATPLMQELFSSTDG
Cytochrome P450 2C9 (Homo sapiens), sequence (P11712 whole entry, looked up): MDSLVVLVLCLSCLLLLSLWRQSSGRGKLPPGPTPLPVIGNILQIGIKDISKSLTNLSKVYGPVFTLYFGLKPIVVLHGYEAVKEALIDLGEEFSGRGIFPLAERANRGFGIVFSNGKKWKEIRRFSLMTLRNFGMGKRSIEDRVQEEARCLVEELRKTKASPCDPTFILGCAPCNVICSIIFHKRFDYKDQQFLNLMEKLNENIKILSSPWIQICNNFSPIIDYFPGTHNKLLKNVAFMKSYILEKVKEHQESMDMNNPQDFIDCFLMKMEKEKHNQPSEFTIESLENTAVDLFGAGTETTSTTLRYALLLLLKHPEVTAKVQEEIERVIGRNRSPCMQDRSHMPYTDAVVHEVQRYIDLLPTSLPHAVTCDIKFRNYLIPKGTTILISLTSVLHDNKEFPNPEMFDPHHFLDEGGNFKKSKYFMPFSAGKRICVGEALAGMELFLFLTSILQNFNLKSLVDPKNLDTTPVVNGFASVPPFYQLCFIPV
Cytochrome P450 2D6 (Homo sapiens), sequence (P10635 whole entry, looked up): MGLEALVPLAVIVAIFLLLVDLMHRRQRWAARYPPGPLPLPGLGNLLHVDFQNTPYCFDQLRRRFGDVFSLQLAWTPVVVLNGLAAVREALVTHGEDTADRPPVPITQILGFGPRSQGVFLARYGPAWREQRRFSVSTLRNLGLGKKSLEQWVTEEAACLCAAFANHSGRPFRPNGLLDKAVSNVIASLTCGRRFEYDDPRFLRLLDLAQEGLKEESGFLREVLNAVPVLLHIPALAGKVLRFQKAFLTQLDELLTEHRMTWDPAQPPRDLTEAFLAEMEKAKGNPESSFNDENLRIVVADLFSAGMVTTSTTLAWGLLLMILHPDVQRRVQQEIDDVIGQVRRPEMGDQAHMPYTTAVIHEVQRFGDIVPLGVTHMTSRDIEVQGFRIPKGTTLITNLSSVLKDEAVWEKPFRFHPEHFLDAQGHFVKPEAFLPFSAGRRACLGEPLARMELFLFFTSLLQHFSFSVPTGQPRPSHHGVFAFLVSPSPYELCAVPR
Voltage-gated inwardly rectifying potassium channel KCNH2 (Homo sapiens), sequence (Q12809 whole entry, looked up): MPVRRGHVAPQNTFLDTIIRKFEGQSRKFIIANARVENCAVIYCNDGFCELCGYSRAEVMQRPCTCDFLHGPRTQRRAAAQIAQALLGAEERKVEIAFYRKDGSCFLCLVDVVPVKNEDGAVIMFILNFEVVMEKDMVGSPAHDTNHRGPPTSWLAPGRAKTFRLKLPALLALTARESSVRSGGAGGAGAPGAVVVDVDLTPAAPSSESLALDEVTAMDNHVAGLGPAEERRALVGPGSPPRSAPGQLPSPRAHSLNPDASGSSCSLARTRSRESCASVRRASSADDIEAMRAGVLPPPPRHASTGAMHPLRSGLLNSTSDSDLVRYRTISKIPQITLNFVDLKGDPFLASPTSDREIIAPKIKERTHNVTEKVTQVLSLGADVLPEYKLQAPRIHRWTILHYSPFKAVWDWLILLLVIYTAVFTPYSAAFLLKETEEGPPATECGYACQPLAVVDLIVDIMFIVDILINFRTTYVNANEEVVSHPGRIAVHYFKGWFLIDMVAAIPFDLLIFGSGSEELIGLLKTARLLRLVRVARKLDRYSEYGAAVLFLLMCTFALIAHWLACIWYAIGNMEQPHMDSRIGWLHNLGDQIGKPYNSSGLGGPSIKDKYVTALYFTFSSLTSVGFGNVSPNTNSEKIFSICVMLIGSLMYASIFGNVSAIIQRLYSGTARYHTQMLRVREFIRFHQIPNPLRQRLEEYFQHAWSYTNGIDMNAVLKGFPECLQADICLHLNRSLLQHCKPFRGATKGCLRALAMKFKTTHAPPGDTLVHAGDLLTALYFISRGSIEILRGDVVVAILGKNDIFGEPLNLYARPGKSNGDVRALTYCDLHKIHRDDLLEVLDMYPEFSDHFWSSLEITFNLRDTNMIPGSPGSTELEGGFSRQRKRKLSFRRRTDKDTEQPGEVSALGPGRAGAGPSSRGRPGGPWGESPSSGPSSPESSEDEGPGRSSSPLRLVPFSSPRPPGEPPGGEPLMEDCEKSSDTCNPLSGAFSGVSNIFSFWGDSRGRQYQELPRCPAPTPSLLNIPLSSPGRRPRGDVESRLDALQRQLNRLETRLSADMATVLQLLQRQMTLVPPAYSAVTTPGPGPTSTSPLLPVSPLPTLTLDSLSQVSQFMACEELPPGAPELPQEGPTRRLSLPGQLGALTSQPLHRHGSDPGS
Cytochrome P450 1A2 (Homo sapiens), sequence (P05177 whole entry, looked up): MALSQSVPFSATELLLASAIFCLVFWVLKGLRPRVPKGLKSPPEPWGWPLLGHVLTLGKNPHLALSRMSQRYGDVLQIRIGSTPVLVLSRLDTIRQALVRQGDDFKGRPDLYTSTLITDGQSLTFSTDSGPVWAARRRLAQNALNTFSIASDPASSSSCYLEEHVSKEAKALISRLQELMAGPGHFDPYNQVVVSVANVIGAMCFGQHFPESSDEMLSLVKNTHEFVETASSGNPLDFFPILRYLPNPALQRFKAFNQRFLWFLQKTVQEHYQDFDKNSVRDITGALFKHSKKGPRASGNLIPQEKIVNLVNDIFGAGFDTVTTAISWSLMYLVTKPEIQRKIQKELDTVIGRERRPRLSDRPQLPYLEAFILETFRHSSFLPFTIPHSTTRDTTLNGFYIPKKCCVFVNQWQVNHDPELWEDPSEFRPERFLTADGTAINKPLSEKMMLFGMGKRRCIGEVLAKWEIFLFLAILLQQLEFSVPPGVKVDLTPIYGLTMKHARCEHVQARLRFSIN
Cytochrome P450 3A4 (Homo sapiens), sequence (P08684 whole entry, looked up): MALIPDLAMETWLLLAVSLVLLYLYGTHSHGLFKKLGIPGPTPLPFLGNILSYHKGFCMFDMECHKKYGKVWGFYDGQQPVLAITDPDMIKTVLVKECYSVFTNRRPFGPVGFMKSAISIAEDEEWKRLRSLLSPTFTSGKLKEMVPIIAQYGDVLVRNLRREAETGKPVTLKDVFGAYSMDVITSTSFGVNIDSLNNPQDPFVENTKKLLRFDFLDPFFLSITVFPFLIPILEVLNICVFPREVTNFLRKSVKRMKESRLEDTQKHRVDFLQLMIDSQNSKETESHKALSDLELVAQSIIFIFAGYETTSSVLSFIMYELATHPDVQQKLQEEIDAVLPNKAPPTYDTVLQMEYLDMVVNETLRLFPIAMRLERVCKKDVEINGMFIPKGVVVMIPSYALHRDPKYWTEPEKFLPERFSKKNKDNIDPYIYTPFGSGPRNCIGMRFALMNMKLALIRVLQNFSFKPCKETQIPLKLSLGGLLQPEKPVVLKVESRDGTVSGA
Cytochrome P450 2C19 (Homo sapiens), sequence (P33261 whole entry, looked up): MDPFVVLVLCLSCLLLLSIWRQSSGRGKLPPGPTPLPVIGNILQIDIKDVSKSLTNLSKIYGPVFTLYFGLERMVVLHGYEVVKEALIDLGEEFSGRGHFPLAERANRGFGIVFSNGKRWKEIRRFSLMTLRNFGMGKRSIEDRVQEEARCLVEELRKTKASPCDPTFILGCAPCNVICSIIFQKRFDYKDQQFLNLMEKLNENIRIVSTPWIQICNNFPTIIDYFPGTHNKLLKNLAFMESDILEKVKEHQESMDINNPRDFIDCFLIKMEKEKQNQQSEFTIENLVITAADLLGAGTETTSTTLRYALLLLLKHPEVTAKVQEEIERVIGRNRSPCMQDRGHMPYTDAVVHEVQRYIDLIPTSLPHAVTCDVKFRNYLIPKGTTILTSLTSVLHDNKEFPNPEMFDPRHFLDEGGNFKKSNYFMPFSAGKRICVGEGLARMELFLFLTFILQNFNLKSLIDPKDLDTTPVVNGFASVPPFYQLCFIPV

`COc1ccccc1/C=C/C=O`: the Potency result in test [1], in test [2], in [3], in [4], in test [5] and in test [6] was “inactive” in each case. The Potency entry in test [8] and in [9] was “inactive” each time. For the same compound, the Potency in [7] was 29 µM (active) and 25.2 µM (active).
Regarding `COc1cc([C@@H]2c3cc4c(cc3[C@H](O)[C@H]3COC(=O)[C@H]23)OCO4)cc(OC)c1OC`, the Potency entry in test [1], in [2], in [3], in test [5] and in [8] was “inactive” throughout. The Potency in test [10] is 8.6 nM (active) and 21.1 nM (active); in [11], 48.5 nM (active); in test [12], 14.1 µM (active); in test [6] it was 2.83 µM (active) and 2.19 µM (active); in test [7] it was 35.6 µM (active).
Regarding `CN(C)c1nc(N(C)C)nc(N(C)C)n1`, the Potency result in [1], in test [2], in test [10], in test [3], in [4] and in test [8] was “inactive” each time.
Take `O=C(Nc1ccc(Cl)cc1)Nc1ccc(Cl)c(Cl)c1`: the Potency was 7.08 µM (active) and 12.2 µM (active) and 13.3 µM (active) in test [1]; 19.2 µM (active) and 17.2 µM (active) and 18.8 µM (active) in test [10]; 7660 nM (active) in test [11]; 5 µM (active) and 7.1 µM (active) and 8.71 µM (active) in test [15]; 5 µM (active) and 5.64 µM (active) and 4.9 µM (active) in test [6]; 17.8 µM (active) and 22.4 µM (active) and 17.4 µM (active) in test [7]. Moreover, the Potency result in [2], in [3], in test [14], in test [12], in test [5] and in test [8] was “inactive” throughout. Also, in [9], the Potency result was “inactive”. Moreover, the max activation in test [13] is -13.1% (inactive).
Take `Cc1ncc[nH]1`: the Potency result in test [1], in [2], in test [10], in test [3], in test [4] and in test [5] was “inactive” each time. Besides, the Potency entry in [6], in [7] and in test [8] was “inactive” in each case. In test [13], the max activation is 1.32% (inactive). Besides, in test [15], the Potency is 39.8 µM (active) and inactive.
Take `Cc1ccc(C)c(O)c1C`: the Potency entry in [1], in test [2], in test [10], in test [3], in test [4] and in test [11] was “inactive” each time. Besides, the Potency result in test [5], in test [8] and in [9] was “inactive” throughout. For the same compound, in test [7], the Potency was 28.1 µM (active) and 28.3 µM (active).
Regarding `c1cc(N(CC2CO2)CC2CO2)ccc1OCC1CO1` (stereo not drawn), the Potency in test [1] is 61.1 µM (active); in [10], 48.6 µM (active) and 27.3 µM (active); in test [4], 54.5 µM (active) and 27.3 µM (active); in [11], 48.6 µM (active) and 24.3 µM (active); in test [5] it was 56.4 µM (active); in test [6], 63.4 µM (active) and 39.9 µM (active). Moreover, in test [7], the Potency is 63.3 µM (active). In addition, the Potency entry in test [3], in test [8] and in [9] was “inactive” in each case.
For the compound `COC(=O)C1=C(C)NC(C)=C(C(=O)OCCN(C)Cc2ccccc2)C1c1cccc([N+](=O)[O-])c1` (stereo not drawn), the Potency in test [1] was 27.1 µM (active) and 26.6 µM (active); in test [10], 30.5 µM (active) and 26.6 µM (active); in test [4], 48.3 µM (active) and 26.6 µM (active); in [8], 10.9 µM (active) and 8.49 µM (active). Moreover, the Potency entry in test [2], in [3] and in [7] was “inactive” throughout.
`O=P(O)(O)O`: the Potency result in test [1], in test [2], in test [10], in test [3], in [4] and in test [8] was “inactive” throughout. The max activation in test [13] is -4.8% (inactive).
As for `Nc1ccccc1N`, the Potency in [2] is 2.22 µM (active) and 9.41 µM (active); in test [10] it was “inactive and 47.2 µM (active)”; in test [4], 15 µM (active); in test [11], 1.76 µM (active) and 7.7 µM (active); in test [5] it was 36.4 µM (active) and 7.31 µM (active); in [15] it was 40.9 µM (active) and 17.8 µM (active). In addition, in [7], the Potency was 2.58 µM (active) and 13.8 µM (active). For the same compound, the Potency result in test [3] and in [8] was “inactive” each time.
